Assay results published in PubChem BioAssay (NCI).
The panel holds about 79,000 compounds, 15% with a hit somewhere; the sample as a whole holds those more often. Calls of active or inactive are those of the source. Cut-off read from the data, not from the text of the source: active = growth inhibition above about 70%; inactive = the rest.

What was measured:
[1] = NCI Yeast Anticancer Drug Screen. Data for the rad52 strain (AID 147);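 note: 0% = growth of vehicle-treated control cultures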; settings: S. cerevisiae rad52 mutant growth inhibition, active compounds read high
How it was run: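 Genetically altered yeast (DNA damage repair defect) treated with compound; inhibition calculated relative to vehicle.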

[2] = NCI Yeast Anticancer Drug Screen. Data for the wt1 strain (AID 149);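 note: 0% = growth of vehicle-treated wt1 cultures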; settings: S. cerevisiae wt1 strain (SPY 50644) growth inhibition, active compounds read high
How it was run: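 Measured: growth of wt1 yeast under compound versus vehicle treatment, reported as inhibition.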

[3] = NCI Yeast Anticancer Drug Screen. Data for the mgt1 strain (AID 153); settings: S. cerevisiae mgt1 mutant growth inhibition, active compounds read high
How it was run: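 Read-out: yeast growth inhibition vs vehicle control. Strain mgt1, drawn from a panel altered in DNA damage repair or cell cycle control.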

[4] = NCI Yeast Anticancer Drug Screen. Data for the rad50 strain (AID 155);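 note: 0% = growth of vehicle-only cultures of the same strain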; settings: S. cerevisiae rad50 strain growth inhibition, active compounds read high
How it was run: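 Growth of the mutant yeast was measured after compound exposure and referenced to vehicle-treated cultures.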

[5] = NCI Yeast Anticancer Drug Screen. Data for the mec2-1 strain (AID 157); settings: S. cerevisiae mec2-1 strain, active compounds read high
How it was run: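 Cells of the genetically defined mec2-1 yeast strain are incubated with test compound. Inhibition of growth is calculated against vehicle-treated controls.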

[6] = NCI Yeast Anticancer Drug Screen. Data for the rad14 strain (AID 159);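 note: 0% = growth of vehicle-treated control cultures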; settings: S. cerevisiae rad14 strain growth inhibition, active compounds read high
How it was run: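 Here, inhibition of yeast growth was measured after compound exposure, using a strain with a genetic defect in DNA damage repair and vehicle-treated cultures as the reference.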

[7] = NCI Yeast Anticancer Drug Screen. Data for the sgs1 mgt1 strain (AID 161);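 note: 0% = growth of cultures given vehicle only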; settings: S. cerevisiae sgs1 mgt1 strain, active compounds read high
How it was run: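 Mutant yeast exposed to compound; growth scored against vehicle-only wells.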

[8] = NCI Yeast Anticancer Drug Screen. Data for the CLN2oe strain (AID 163);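 note: 0% = growth of vehicle-only control cultures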; settings: S. cerevisiae CLN2oe strain, active compounds read high
How it was run: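 Strain altered in cell-cycle control, incubated with compound; growth compared to solvent-treated controls.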

[9] = NCI Yeast Anticancer Drug Screen. Data for the cln2 rad14 strain (AID 165);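 note: 0% = growth equal to vehicle treated cultures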; settings: S. cerevisiae cln2 rad14 strain, active compounds read high
How it was run: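 The screen exposed genetically defined yeast (cln2 rad14) to test compounds and scored growth inhibition relative to vehicle-treated controls.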

[10] = NCI Yeast Anticancer Drug Screen. Data for the bub3 strain (AID 167); settings: S. cerevisiae bub3 mutant strain, active compounds read high
How it was run: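 Whole-cell yeast assay. The mutant strain was incubated with compounds, and growth inhibition was determined by comparison with vehicle-treated cells.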

[11] = NCI Yeast Anticancer Drug Screen. Data for the wt2 strain (AID 169);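 note: 0% = growth of vehicle-treated yeast cultures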; settings: S. cerevisiae wt2 strain growth inhibition, active compounds read high
How it was run: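 Steps: yeast strain treated with compound; growth recorded; inhibition calculated relative to cultures given vehicle alone.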

[12] = NCI Yeast Anticancer Drug Screen. Data for the mlh1 strain (AID 171);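 note: 0% = growth of vehicle-treated control cultures of the same strain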; settings: S. cerevisiae mlh1 strain growth inhibition, active compounds read high
How it was run: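 Yeast screen: mutant strain plus compound, growth scored against vehicle control wells.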

[13] = NCI Yeast Anticancer Drug Screen. Data for the sgs1 strain (AID 173);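 note: 0% = growth of vehicle-only control cultures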; settings: S. cerevisiae sgs1 mutant, active compounds read high
How it was run: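 Inhibition of yeast growth served as the measure. The mutant strain was treated with each compound, and growth was normalised to cultures receiving vehicle alone.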

[14] = NCI Yeast Anticancer Drug Screen. Data for the mlh1 rad18 strain (AID 175); settings: S. cerevisiae mlh1 rad18 strain growth inhibition, active compounds read high
How it was run: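 Compound-treated yeast growth, normalised to vehicle controls. Strain bears defined DNA repair mutations.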

[15] = NCI Yeast Anticancer Drug Screen. Data for the rad18 strain (AID 177); settings: S. cerevisiae rad18 mutant growth inhibition, active compounds read high
How it was run: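 Inhibition values reflect reduced yeast growth compared with vehicle-treated controls, using a strain engineered with a DNA damage repair defect.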

[16] = NCI Yeast Anticancer Drug Screen. Data for the rad50EPP+ strain (AID 151);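 note: 0% = growth of vehicle-treated control cultures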; settings: S. cerevisiae rad50 mutant strain, active compounds read high
How it was run: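 Strain rad50EPP+; compound exposure; % growth inhibition vs vehicle.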

[17] = at 5.0 µM (retest, dose inferred, filed as 0.5)
[18] = at 50.0 µM (retest, dose inferred, filed as 5.0)

Measured: growth inhibition

O=[N+]([O-])[O][Sn]([O][Sn]([O][N+](=O)[O-])([c]1ccccc1)[c]1ccccc1)([c]1ccccc1)[c]1ccccc1
active: [3]; at 100.0 µM 94% | [4]; at 100.0 µM 85% | [5]; at 100.0 µM 86% | [6]; at 100.0 µM 94% | [7]; [18] 94% | [7]; at 50.0 µM 70% | [10]; [18] 84% | [10]; at 50.0 µM 72.5% | [12]; at 100.0 µM 94% | [13]; at 100.0 µM 98% | [15]; at 100.0 µM 90%
inactive: [1]; at 1.2 µM 6% | [1]; at 3.7 µM 9% | [1]; at 11.0 µM 13% | [1]; at 33.0 µM 32% | [1]; at 100.0 µM 57% | [2]; at 1.2 µM -3% | [2]; at 3.7 µM -7% | [2]; at 11.0 µM -11% | [2]; at 33.0 µM -2% | [2]; at 100.0 µM 62% | [3]; at 1.2 µM 8% | [3]; at 3.7 µM 10% | [3]; at 11.0 µM 25% | [3]; at 33.0 µM 10% | [4]; at 1.2 µM 16% | [4]; at 3.7 µM 20% | [4]; [17] 25% | [4]; at 11.0 µM 16% | [4]; at 33.0 µM 28% | [4]; [18] 66% | [4]; at 50.0 µM 65.2% | [5]; at 1.2 µM 9% | [5]; at 3.7 µM 0% | [5]; [17] 11% | [5]; at 11.0 µM 16% | [5]; at 33.0 µM 14% | [5]; [18] 44% | [5]; at 50.0 µM 57.6% | [6]; at 1.2 µM 0% | [6]; at 3.7 µM -8% | [6]; at 11.0 µM -7% | [6]; at 33.0 µM 22% | [7]; [17] 35% | [8]; at 1.2 µM -32% | [8]; at 3.7 µM -48% | [8]; at 11.0 µM -34% | [8]; at 33.0 µM -30% | [8]; at 100.0 µM 29% | [9]; [17] 3% | [9]; [18] 26% | [9]; at 50.0 µM 30.2% | [10]; at 1.2 µM 8% | [10]; at 3.7 µM -4% | [10]; [17] 23% | [10]; at 11.0 µM -7% | [10]; at 33.0 µM 6% | [10]; at 100.0 µM 62% | [11]; at 1.2 µM -47% | [11]; at 3.7 µM -47% | [11]; at 11.0 µM -25% | [11]; at 33.0 µM -26% | [11]; at 100.0 µM 58% | [12]; at 1.2 µM 7% | [12]; at 3.7 µM -3% | [12]; at 11.0 µM 5% | [12]; at 33.0 µM 35% | [13]; at 1.2 µM -6% | [13]; at 3.7 µM -12% | [13]; at 11.0 µM -24% | [13]; at 33.0 µM 51% | [14]; [17] 19% | [14]; [18] 67% | [14]; at 50.0 µM 68% | [15]; at 1.2 µM -12% | [15]; at 3.7 µM -12% | [15]; at 11.0 µM -11% | [15]; at 33.0 µM 5%

CC(C)(C)c1ccc2c(c1)C(=O)c1ccccc1C2=O
inactive: [1]; at 1.2 µM -9% | [1]; at 3.7 µM -13% | [1]; at 11.0 µM -15% | [1]; at 33.0 µM -6% | [1]; at 100.0 µM 4% | [2]; at 1.2 µM 0% | [2]; at 3.7 µM 12% | [2]; at 11.0 µM 14% | [2]; at 33.0 µM 12% | [2]; at 100.0 µM 15% | [16]; at 1.2 µM -9% | [16]; at 3.7 µM -1% | [16]; at 11.0 µM 18% | [16]; at 33.0 µM 27% | [16]; at 100.0 µM 28% | [4]; at 1.2 µM -17% | [4]; at 3.7 µM -18% | [4]; [17] 14% | [4]; at 11.0 µM -19% | [4]; at 33.0 µM 8% | [4]; [18] 5% | [4]; at 50.0 µM -2.85% | [4]; at 100.0 µM 6% | [6]; at 1.2 µM 1% | [6]; at 3.7 µM -13% | [6]; at 11.0 µM -6% | [6]; at 33.0 µM 2% | [6]; at 100.0 µM 13% | [7]; [17] 9% | [7]; [18] 20% | [7]; at 50.0 µM 0.45% | [8]; at 1.2 µM -11% | [8]; at 3.7 µM -12% | [8]; at 11.0 µM -14% | [8]; at 33.0 µM -13% | [8]; at 100.0 µM -12% | [9]; [17] -7% | [9]; [18] 0% | [9]; at 50.0 µM -6.45% | [10]; at 1.2 µM 4% | [10]; at 3.7 µM 24% | [10]; [17] 25% | [10]; at 11.0 µM 65% | [11]; at 1.2 µM 1% | [11]; at 3.7 µM 6% | [11]; at 11.0 µM 10% | [11]; at 33.0 µM 10% | [11]; at 100.0 µM 25% | [12]; at 1.2 µM -15% | [12]; at 3.7 µM -10% | [12]; at 11.0 µM -10% | [12]; at 33.0 µM -10% | [12]; at 100.0 µM 12% | [13]; at 1.2 µM -13% | [13]; at 3.7 µM -7% | [13]; at 11.0 µM 0% | [13]; at 33.0 µM 5% | [13]; at 100.0 µM 17% | [14]; [17] 5% | [14]; [18] 26% | [14]; at 50.0 µM -4.9% | [15]; at 1.2 µM -11% | [15]; at 3.7 µM -9% | [15]; at 11.0 µM -6% | [15]; at 33.0 µM -6% | [15]; at 100.0 µM -14%
active: [10]; at 33.0 µM 78% | [10]; [18] 85% | [10]; at 50.0 µM 89% | [10]; at 100.0 µM 91%

CCCCOc1ccc2nc(C)cc(N=[N+]=[N-])c2c1
inactive: [1]; at 1.2 µM 8% | [1]; at 3.7 µM 9% | [1]; at 11.0 µM 14% | [1]; at 33.0 µM 20% | [2]; at 1.2 µM 11% | [2]; at 3.7 µM 10% | [2]; at 11.0 µM 11% | [2]; at 33.0 µM 15% | [2]; at 100.0 µM 69% | [16]; at 1.2 µM -1% | [16]; at 3.7 µM -3% | [16]; at 11.0 µM 0% | [16]; at 33.0 µM 10% | [16]; at 100.0 µM 45% | [4]; at 1.2 µM 4% | [4]; at 3.7 µM -4% | [4]; [17] 19% | [4]; at 11.0 µM -1% | [4]; at 33.0 µM 33% | [4]; [18] 49% | [4]; at 50.0 µM 19.7% | [5]; at 1.2 µM 11% | [5]; at 3.7 µM 8% | [5]; [17] 7% | [5]; at 11.0 µM 14% | [5]; at 33.0 µM 28% | [5]; [18] -1% | [5]; at 50.0 µM 23.8% | [6]; at 1.2 µM 7% | [6]; at 3.7 µM 5% | [6]; at 11.0 µM 11% | [6]; at 33.0 µM 48% | [7]; [17] 12% | [7]; [18] -13% | [9]; [17] 6% | [9]; at 50.0 µM 40.8% | [10]; at 1.2 µM 11% | [10]; at 3.7 µM 9% | [10]; [17] 5% | [10]; at 11.0 µM 12% | [10]; at 33.0 µM 31% | [10]; [18] 33% | [10]; at 50.0 µM 37% | [12]; at 1.2 µM 7% | [12]; at 3.7 µM 10% | [12]; at 11.0 µM 13% | [12]; at 33.0 µM 38% | [13]; at 1.2 µM 12% | [13]; at 3.7 µM 13% | [13]; at 11.0 µM 15% | [13]; at 33.0 µM 41%
active: [1]; at 100.0 µM 86% | [4]; at 100.0 µM 92% | [5]; at 100.0 µM 79% | [6]; at 100.0 µM 98% | [7]; at 50.0 µM 91.2% | [9]; [18] 70% | [10]; at 100.0 µM 87% | [12]; at 100.0 µM 97% | [13]; at 100.0 µM 96%
